Reference: the supplement of paper PMC10849652
Of roughly 8,800 targets only a part is listed; those with a hit were picked by preference. About 0.5% of all pairs of compound and target were hits. A number with no mark means an inactive call.

How the values were obtained:
Assay in all cases: log2 fold change, soluble protein after heating vs DMSO (PISA); higher = thermal stabilisation; K562 lysate, 10 uM; active = over 0.2 and 3.5 SD of the protein, either way, in both replicates (recomputed)
vemurafenib = compound: CCCS(=O)(=O)Nc1ccc(F)c(C(=O)c2c[nH]c3ncc(-c4ccc(Cl)cc4)cc23)c1F [vemurafenib]
Procedure, shortened: (§1)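 A 30 min treatment with 10 μM compound was applied to crude K562 extract at 1 mg/mL protein in PBS pH 7.4 with 1 mM MgCl2. Heating for 3 min spanned 48°C-58°C, after which aliquots were pooled, adjusted to 0.5% NP-40 at 4°C and spun at 21,000xg for 90 min. TMTpro 16plex LC-MS/MS of the supernatant, with channel sums equalised, gave values recorded as log-two fold change in thermal stability against solvent controls, from duplicates.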

[1] = compound: CCCS(=O)(=O)Nc1ccc(F)c(C(=O)c2c[nH]c3ncc(Cl)cc23)c1F
Procedure, shortened: as §1

barasertib = compound: CCN(CCCOc1ccc2c(Nc3cc(CC(=O)Nc4cccc(F)c4)[nH]n3)ncnc2c1)CCOP(=O)(O)O [barasertib]
Procedure, shortened: as §1

[2] = compound: CC[C@@H]1C(=O)N(C)c2cnc(Nc3ccc(C(=O)NC4CCN(C)CC4)cc3OC)nc2N1C1CCCC1
Procedure, shortened: as §1

volasertib = compound: CC[C@@H]1C(=O)N(C)c2cnc(Nc3ccc(C(=O)N[C@H]4CC[C@H](N5CCN(CC6CC6)CC5)CC4)cc3OC)nc2N1C(C)C [volasertib]
Procedure, shortened: as §1

[3] = compound: CCn1c(C(=O)N(C2CC2)C2CC2)cc2c3c(ncn3C)c(Nc3cc(C)n(C)n3)nc21
Procedure, shortened: as §1

[4] = compound: CCn1cc(-c2ccnc3[nH]c(-c4cccc(CN(C)C)c4)cc23)c(-c2ccc(NC(=O)N(C)C)cc2)n1
Procedure, shortened: as §1

[5] = compound: CN1CCC(CNc2ccc3ncc(-c4cccc(OC(F)(F)F)c4)n3n2)CC1
Procedure, shortened: as §1

sotrastaurin = compound: CN1CCN(c2nc(C3=C(c4c[nH]c5ccccc45)C(=O)NC3=O)c3ccccc3n2)CC1 [sotrastaurin]
Procedure, shortened: as §1

saracatinib = compound: CN1CCN(CCOc2cc(OC3CCOCC3)c3c(Nc4c(Cl)ccc5c4OCO5)ncnc3c2)CC1 [saracatinib]
Procedure, shortened: as §1

UniProt Q9UHD2, sequence (Q9UHD2 whole entry, looked up): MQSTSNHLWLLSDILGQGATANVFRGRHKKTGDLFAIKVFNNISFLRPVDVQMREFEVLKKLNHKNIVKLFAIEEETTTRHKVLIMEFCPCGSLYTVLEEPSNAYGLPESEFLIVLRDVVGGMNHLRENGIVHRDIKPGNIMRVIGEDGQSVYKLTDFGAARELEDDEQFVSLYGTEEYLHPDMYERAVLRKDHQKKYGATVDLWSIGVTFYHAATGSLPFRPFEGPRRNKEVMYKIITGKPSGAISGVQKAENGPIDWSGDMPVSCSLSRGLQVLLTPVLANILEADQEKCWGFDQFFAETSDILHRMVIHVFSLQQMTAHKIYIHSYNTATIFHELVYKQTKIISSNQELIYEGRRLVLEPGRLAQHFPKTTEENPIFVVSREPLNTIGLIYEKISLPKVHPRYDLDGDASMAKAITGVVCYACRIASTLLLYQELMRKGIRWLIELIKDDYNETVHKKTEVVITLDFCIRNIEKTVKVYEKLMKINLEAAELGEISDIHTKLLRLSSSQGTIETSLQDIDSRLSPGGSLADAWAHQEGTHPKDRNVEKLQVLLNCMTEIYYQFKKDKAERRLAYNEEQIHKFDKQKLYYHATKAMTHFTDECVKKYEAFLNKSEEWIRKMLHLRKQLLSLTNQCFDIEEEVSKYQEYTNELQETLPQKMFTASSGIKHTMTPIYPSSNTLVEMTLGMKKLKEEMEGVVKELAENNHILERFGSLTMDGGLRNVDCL
UniProt Q04726, sequence (Q04726 whole entry, looked up): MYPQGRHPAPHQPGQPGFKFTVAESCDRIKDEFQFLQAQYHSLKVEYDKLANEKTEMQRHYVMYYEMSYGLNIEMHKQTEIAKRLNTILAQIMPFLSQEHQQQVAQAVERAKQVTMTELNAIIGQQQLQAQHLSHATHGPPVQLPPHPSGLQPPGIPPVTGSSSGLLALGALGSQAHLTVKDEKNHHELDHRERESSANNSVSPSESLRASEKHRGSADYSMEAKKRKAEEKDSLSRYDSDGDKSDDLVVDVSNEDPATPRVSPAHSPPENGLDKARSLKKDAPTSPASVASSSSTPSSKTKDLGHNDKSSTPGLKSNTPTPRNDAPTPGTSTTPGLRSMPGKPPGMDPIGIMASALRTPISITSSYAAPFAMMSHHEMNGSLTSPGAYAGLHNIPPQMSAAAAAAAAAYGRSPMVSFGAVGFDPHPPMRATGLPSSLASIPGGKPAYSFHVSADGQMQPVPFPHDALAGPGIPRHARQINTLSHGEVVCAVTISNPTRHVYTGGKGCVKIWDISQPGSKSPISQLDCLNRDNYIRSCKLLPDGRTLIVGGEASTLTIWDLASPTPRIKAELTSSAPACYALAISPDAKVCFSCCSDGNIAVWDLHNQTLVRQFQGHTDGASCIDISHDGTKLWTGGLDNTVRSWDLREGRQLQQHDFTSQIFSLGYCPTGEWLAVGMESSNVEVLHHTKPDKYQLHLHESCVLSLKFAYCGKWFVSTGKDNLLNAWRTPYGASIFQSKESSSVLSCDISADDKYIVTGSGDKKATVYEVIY
UniProt Q9BZL1, sequence (Q9BZL1 whole entry, looked up): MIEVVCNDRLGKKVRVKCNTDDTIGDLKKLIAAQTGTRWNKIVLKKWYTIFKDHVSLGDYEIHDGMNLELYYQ
UniProt Q24JP5, sequence (Q24JP5 whole entry, looked up): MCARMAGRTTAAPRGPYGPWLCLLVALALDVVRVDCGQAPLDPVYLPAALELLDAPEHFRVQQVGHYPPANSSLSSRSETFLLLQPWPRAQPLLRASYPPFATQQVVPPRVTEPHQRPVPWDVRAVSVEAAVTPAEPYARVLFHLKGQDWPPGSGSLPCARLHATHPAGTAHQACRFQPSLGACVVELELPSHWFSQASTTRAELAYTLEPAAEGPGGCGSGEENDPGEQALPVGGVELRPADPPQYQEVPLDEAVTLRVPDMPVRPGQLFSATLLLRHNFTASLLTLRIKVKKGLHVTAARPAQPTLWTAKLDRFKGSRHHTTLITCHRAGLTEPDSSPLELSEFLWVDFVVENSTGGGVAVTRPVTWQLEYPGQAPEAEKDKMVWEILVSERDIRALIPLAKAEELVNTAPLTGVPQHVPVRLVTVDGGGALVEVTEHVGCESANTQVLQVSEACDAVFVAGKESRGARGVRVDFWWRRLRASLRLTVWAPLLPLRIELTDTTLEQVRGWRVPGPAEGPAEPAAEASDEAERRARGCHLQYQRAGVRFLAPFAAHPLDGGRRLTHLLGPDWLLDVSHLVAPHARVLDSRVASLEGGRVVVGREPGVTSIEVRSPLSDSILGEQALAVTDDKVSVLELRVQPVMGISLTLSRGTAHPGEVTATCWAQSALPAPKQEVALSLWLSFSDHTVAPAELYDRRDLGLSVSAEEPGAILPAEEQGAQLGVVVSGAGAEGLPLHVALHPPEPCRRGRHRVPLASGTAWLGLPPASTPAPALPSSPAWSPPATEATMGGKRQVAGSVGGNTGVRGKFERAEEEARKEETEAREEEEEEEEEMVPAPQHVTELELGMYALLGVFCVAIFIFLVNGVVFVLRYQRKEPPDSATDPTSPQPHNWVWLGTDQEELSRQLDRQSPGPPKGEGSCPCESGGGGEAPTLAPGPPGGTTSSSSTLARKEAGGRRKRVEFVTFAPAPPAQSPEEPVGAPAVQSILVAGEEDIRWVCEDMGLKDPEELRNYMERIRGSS
UniProt O75382, sequence (O75382 whole entry, looked up): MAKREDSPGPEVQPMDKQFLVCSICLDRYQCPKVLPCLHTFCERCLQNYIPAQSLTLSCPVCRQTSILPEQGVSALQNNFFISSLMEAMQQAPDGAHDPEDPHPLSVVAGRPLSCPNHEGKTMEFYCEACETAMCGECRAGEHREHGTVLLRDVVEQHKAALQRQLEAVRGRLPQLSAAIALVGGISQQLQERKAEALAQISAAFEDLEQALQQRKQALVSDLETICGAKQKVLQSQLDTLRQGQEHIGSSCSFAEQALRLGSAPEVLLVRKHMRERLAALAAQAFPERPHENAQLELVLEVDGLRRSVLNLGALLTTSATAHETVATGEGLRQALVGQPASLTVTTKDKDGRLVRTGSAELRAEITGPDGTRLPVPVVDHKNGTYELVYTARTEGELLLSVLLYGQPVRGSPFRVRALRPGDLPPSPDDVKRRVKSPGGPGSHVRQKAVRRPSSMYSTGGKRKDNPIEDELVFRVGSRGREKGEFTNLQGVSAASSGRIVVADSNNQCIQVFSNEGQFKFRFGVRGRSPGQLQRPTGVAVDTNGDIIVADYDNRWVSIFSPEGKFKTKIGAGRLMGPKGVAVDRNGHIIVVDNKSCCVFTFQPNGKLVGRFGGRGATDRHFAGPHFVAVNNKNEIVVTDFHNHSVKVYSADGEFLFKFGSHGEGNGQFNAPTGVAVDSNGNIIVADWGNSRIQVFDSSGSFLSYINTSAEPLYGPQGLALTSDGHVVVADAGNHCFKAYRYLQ
UniProt O43399, sequence (O43399 whole entry, looked up): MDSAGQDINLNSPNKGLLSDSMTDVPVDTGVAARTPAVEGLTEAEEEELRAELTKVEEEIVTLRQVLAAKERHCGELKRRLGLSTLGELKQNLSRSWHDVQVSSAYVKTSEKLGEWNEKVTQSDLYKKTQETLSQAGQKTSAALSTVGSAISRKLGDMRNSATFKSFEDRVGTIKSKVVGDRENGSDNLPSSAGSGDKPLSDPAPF
UniProt P15884, sequence (P15884 whole entry, looked up): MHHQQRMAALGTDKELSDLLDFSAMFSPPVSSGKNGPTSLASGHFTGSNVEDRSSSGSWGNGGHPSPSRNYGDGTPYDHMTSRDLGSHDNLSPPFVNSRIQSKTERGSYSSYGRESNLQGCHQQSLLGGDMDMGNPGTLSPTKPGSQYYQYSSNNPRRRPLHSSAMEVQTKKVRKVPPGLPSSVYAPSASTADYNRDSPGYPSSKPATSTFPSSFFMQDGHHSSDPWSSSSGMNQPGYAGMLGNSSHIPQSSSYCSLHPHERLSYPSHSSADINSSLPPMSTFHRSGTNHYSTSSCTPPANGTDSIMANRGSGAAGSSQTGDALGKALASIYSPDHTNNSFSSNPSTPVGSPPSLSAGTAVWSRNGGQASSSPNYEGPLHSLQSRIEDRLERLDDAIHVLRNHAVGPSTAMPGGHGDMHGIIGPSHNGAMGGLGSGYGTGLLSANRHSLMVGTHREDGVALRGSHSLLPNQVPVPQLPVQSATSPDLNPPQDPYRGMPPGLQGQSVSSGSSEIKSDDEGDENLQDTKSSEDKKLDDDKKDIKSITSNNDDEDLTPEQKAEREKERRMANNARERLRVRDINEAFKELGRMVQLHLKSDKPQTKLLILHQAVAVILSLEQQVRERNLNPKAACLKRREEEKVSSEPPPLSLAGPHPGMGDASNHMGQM
UniProt Q9NRX6, sequence (Q9NRX6 whole entry, looked up): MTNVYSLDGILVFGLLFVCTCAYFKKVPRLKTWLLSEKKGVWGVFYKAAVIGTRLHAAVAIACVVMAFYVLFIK
UniProt P04818, sequence (P04818 whole entry, looked up): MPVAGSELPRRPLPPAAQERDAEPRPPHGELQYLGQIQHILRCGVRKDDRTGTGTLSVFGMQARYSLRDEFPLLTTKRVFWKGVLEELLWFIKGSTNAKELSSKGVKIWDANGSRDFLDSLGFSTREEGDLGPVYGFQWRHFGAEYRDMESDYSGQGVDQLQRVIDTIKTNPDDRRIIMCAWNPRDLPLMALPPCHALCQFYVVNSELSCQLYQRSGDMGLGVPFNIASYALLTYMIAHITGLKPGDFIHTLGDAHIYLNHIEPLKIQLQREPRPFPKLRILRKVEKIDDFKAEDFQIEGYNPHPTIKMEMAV
UniProt Q9BRN9, sequence (Q9BRN9 whole entry, looked up): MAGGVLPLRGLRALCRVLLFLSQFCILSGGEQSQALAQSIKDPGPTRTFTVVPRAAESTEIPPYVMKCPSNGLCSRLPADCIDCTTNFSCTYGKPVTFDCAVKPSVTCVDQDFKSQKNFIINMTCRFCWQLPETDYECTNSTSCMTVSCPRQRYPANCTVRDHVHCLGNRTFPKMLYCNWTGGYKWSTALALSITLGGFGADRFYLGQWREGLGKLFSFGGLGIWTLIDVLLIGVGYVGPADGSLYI
UniProt P61960, sequence (P61960 whole entry, looked up): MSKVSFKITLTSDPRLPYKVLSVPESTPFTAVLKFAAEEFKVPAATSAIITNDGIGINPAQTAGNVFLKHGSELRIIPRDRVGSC

Target | log2 fold change (vemurafenib) | log2 fold change [1] | log2 fold change (barasertib) | log2 fold change [2] | log2 fold change (volasertib) | log2 fold change [3] | log2 fold change [4] | log2 fold change [5] | log2 fold change (sotrastaurin) | log2 fold change (saracatinib)
TMEM167B (UniProt Q9NRX6) | 0.058 | -0.057 | -0.009 | 0.053 | 0.038 | -0.028 | -0.472 (active) | 0.086 | 0.056 | –
TCAF2 (UniProt A6NFQ2) | 0.052 | 0.041 | -0.048 | -0.027 | -0.049 | 0.045 | 0.003 | -0.05 | -0.017 | 0.004
TNIK isoform 4 (UniProt Q9UKE5) | 0.002 | -0.015 | -0.034 | 0.025 | 0 | 0.011 | 0.071 | 0.099 | 0.056 | 0.071
TRIM3 (UniProt O75382) | 0.13 | -0.085 | – | -0.029 | 0.09 | – | – | – | – | –
UFM1 (UniProt P61960) | -0.249 | -0.035 | 0.039 | 0.044 | 0.047 | 0.014 | 0.491 | -0.338 | 0.028 | 0.016
TUBB1 (UniProt Q9H4B7) | -0.039 | 0.011 | 0.002 | -0.025 | -0.087 | 0.034 | 0.15 | -0.025 | -0.045 | -0.002
TBK1 (UniProt Q9UHD2) | 0.008 | 0.002 | -0.03 | -0.058 | -0.064 | -0.021 | 0.216 | 0.079 | -0.045 | -0.029
TEC (UniProt P42680) | -0.081 | -0.119 | – | -0.054 | 0.14 | – | – | – | – | –
TMEM199 (UniProt Q8N511) | 0 | 0.026 | 0.009 | 0.023 | 0 | -0.003 | -0.06 | 0.054 | 0.035 | 0.048
TYMS (UniProt P04818) | -0.009 | 0.006 | 0.022 | -0.053 | -0.041 | -0.004 | -0.035 | -0.064 | 0.008 | 0
TXNIP (UniProt Q9H3M7) | 0.008 | – | -0.005 | -0.006 | – | 0.016 | 0.209 | -0.11 | 0.016 | -0.07
TK1 (UniProt K7ERV3) | -0.001 | – | 0.072 | -0.105 | – | 0.049 | -0.102 | 0.068 | -0.147 | 0.089
TLE3 isoform 5 (UniProt Q04726) | – | 0.037 | -0.176 | 0.026 | -0.025 | 0.034 | 0.101 | 0.178 | 0.015 | 0.049
UBR4 isoform 4 (UniProt Q5T4S7) | 0.02 | -0.1 | – | -0.096 | -0.104 | 0.077 | – | – | – | 0.061
TMEM132A isoform 2 (UniProt Q24JP5) | – | 0.239 | – | -0.078 | -0.144 | 0.028 | 0.055 | 0.3 | 0.044 | –
TCF20 (UniProt Q9UGU0) | – | -0.106 | 0.084 | – | 0.006 | – | -0.02 | -0.031 | 0.086 | 0.038
TRPM4 (UniProt Q8TD43) | – | – | 0.456 | – | – | 0.066 | -0.598 | 0.156 | 0.11 | 0.044
TASP1 (UniProt Q9H6P5) | – | 0.028 | 0.13 | -0.082 | -0.02 | -0.047 | – | – | 0.02 | -0.082
TMC1 (UniProt Q8TDI8) | 0.089 | -0.02 | – | -0.164 | -0.021 | -0.059 | – | – | 0.141 | –
TLK2 isoform 3 (UniProt Q86UE8) | – | – | – | – | – | – | 0.104 | -0.036 | – | –
TNIK isoform 5 (UniProt Q9UKE5) | – | -0.118 | 0.021 | – | -0.087 | -0.059 | -0.051 | -0.065 | 0.034 | 0.022
UBN1 (UniProt Q9NPG3) | -0.053 | -0.069 | – | 0.1 | 0.005 | – | -0.127 | 0.057 | 0.133 | 0.04
TENM4 (UniProt Q6N022) | – | -0.205 | 0.104 | – | -0.069 | – | 0.534 (active) | -0.257 | 0 | –
UBAP2L (UniProt F8W726) | 0.094 | -0.031 | – | – | -0.018 | – | – | – | -0.052 | –

Target | log2 fold change (vemurafenib) | log2 fold change [1] | log2 fold change (barasertib) | log2 fold change [2] | log2 fold change (volasertib) | log2 fold change [3] | log2 fold change [4] | log2 fold change [5] | log2 fold change (sotrastaurin) | log2 fold change (saracatinib)
TXNRD2 isoform 3 (UniProt Q9NNW7) | – | – | – | – | – | -0.081 | – | – | – | –
TCF3 (UniProt X6REB3) | 0.075 | – | – | – | – | – | 0 | 0.128 | – | –
TJP1 (UniProt G3V1L9) | 0.076 | – | -0.034 | – | – | -0.021 | 0.04 | -0.004 | -0.046 | 0.096
TTLL12 (UniProt V9GY16) | 0.261 | – | 0.102 | 0.227 | – | -0.465 | -0.393 | 0.133 | -0.175 | –
TPD52L2 isoform 3 (UniProt O43399) | – | – | 0.026 | – | – | -0.028 | -0.141 | 0.135 | – | –
TFPT (UniProt P0C1Z6) | – | -0.019 | 0.148 | – | 0.015 | – | – | – | – | 0.005
TLE3 (UniProt H0YL70) | – | – | – | – | – | – | – | – | – | 0.152
TCF4 (UniProt P15884) | – | -0.015 | – | -0.017 | 0.126 | 0.008 | -0.011 | 0.03 | -0.017 | 0.021
TUBA4A (UniProt C9JQ00) | – | – | 0.267 | – | – | – | 0 | -0.045 | – | –
TMEM154 (UniProt Q6P9G4) | – | – | – | 0.022 | – | -0.08 | – | – | 0.116 | -0.036
UBAP2L isoform 1 (UniProt Q14157) | – | – | 0.001 | – | – | 0.207 | – | – | -0.105 | –
UBL5 (UniProt Q9BZL1) | 0.014 | – | 0.036 | -0.015 | – | -0.028 | -0.126 | 0.097 | -0.186 | -0.007
TFPI isoform 2 (UniProt P10646) | 0 | – | – | – | – | – | – | – | -0.011 | –
TCF3 isoform 2 (UniProt P15923) | – | – | – | – | – | 0.065 | – | – | 0.043 | –
UCP2 (UniProt P55851) | 0.09 | – | – | – | – | -0.024 | – | – | -0.001 | –
TNFAIP3 (UniProt P21580) | – | 0.004 | -0.015 | -0.412 | -0.063 | 0.051 | -0.009 | 0.017 | -0.006 | 0.029
TEDC1 (UniProt Q86SX3) | – | 0.103 | – | 0.106 | -0.041 | 0.019 | – | – | -0.037 | -0.02
UBAP2, A0A0D9SFI5 | – | – | – | – | – | – | – | – | 0.007 | –
TRAF7 (UniProt Q6Q0C0) | -0.07 | – | – | 0.053 | – | 0.012 | -0.065 | 0.191 | -0.044 | 0.132
U2AF1L5 (UniProt P0DN76) | – | -0.013 | – | 0.027 | -0.036 | 0.015 | -1.21 (active) | 0.389 | – | -0.007
TM2D3 (UniProt Q9BRN9) | – | – | -0.105 | -0.079 | – | 0.199 | -0.934 (active) | 0.444 | – | –
TMPO isoform 2 (UniProt P42167) | 0.08 | – | 0.185 | 0.075 | – | – | – | – | – | 0.044
TJP1 (UniProt H0Y3R8) | – | – | – | – | – | – | 0.048 | -0.16 | – | –
